Drawing on ChEMBL document CHEMBL4296182, “CO-ADD screening of NIH NCI Diversity Set V”, this text covers Inhibition for 19 compounds.

One assay deals with Staphylococcus aureus. Put plainly: Antibacterial activity against Staphylococcus aureus MRSA ATCC 43300 (CO-ADD:GP_020); MIC in CAMBH media using NBS plates, by Resazurin F(560/590). It counts as functional. To be noted: Concentration 20 uM, ASSAY_TEST Inhibition of Bacterial Growth, detection method Resazurin, Fluorescence (ex560/em590), MEDIA CAMHB, plate type 384well, CORNING #3640, time 18 hr. Background: The colour change of resazurin is a common sign of viable cells or microbes.

The subject of the next assay is Acinetobacter baumannii. Put plainly: Antibacterial activity against Acinetobacter baumannii ATCC 19606 (CO-ADD:GN_034); MIC in CAMBH media using NBS plates, by Resazurin F(560/590). The format is functional. To be noted: Concentration 20 uM, ASSAY_TEST Inhibition of Bacterial Growth, detection method Resazurin, Fluorescence (ex560/em590), MEDIA CAMHB, plate type 384well, CORNING #3640, time 18 hr.

In a further assay the test system is Escherichia coli. Put plainly: Antibacterial activity against Escherichia coli ATCC 25922 (CO-ADD:GN_001); MIC in CAMBH media using NBS plates, by Resazurin F(560/590). The settings on record: Concentration 20 uM, ASSAY_TEST Inhibition of Bacterial Growth, detection method Resazurin, Fluorescence (ex560/em590), MEDIA CAMHB, plate type 384well, CORNING #3640, time 18 hr. The format is functional.

The test system of another assay is Klebsiella pneumoniae. The settings on record: Concentration 20 uM; ASSAY_TEST Inhibition of Bacterial Growth; detection method Absorption (OD600); MEDIA CAMHB; plate type 384well; NBS; CORNING #3640; time 18 hr.
A further assay concerns Candida albicans. The settings on record: 20 µM.
A further assay has as its system Cryptococcus neoformans. The settings on record: Concentration 20 uM; ASSAY_TEST Inhibition of Fungal Growth; detection method Resazurin; Absorption (OD600-OD570); plate type 384well; NBS; CORNING #3640.

For part of these data: Potency and affinity values are given separately.

The term Inhibition denotes the drop in the measured response relative to a control, in per cent.

In the case of `Cn1ncc2c(Nc3ccccc3Cl)nc(Nc3ccccc3Cl)nc21`, the Inhibition is 12.86% in the assay on Staphylococcus aureus; -3.35% in the assay with Acinetobacter baumannii; -7.44% in the assay with Escherichia coli; 23.76% in the assay on Klebsiella pneumoniae; 8.17% in the assay with Candida albicans; -4.25% with Cryptococcus neoformans.
As to `O=C(Nc1ccc(Cl)c([N+](=O)[O-])c1)Nc1nc2ccccc2s1`, the Inhibition stood at 44.46% in the assay with Staphylococcus aureus; 0.46% with Acinetobacter baumannii; 3.52% with Escherichia coli; 21.95% in the assay on Klebsiella pneumoniae; 9.03% with Candida albicans; 11.69% in the assay with Cryptococcus neoformans.
Take `Cc1nc2c(O)cccc2cc1CO`: the Inhibition is 12.47% in the assay with Staphylococcus aureus; -18.52% in the assay with Acinetobacter baumannii; 6.1% in the assay with Escherichia coli; 7.86% in the assay with Klebsiella pneumoniae; -0.94% with Candida albicans; -5.84% in the assay with Cryptococcus neoformans.
For the compound `O=C1C(CO)C(CO)C(CO)C1CO` (centres undefined), the Inhibition in the assay with Staphylococcus aureus is 12.78%; in the assay with Acinetobacter baumannii, -16.04%; in the assay on Escherichia coli, 12.18%; in the assay with Klebsiella pneumoniae, 2.22%; with Candida albicans, -0.61%; with Cryptococcus neoformans, -11.22%.
Regarding `O=C(Nc1ccc(Cl)cc1)Nc1cccc2nsnc12`, the Inhibition was 6.14% in the assay on Staphylococcus aureus; 9.14% in the assay with Acinetobacter baumannii; -11.2% in the assay on Escherichia coli; 5.1% with Klebsiella pneumoniae; 11.3% with Candida albicans; -2.68% in the assay on Cryptococcus neoformans.
As for `COc1cc(CCC(=O)O)on1`, the Inhibition is 9.35% with Staphylococcus aureus; -6.5% in the assay with Acinetobacter baumannii; 10.23% in the assay with Escherichia coli; 8.1% in the assay on Klebsiella pneumoniae; -0.47% in the assay on Candida albicans; -11.79% with Cryptococcus neoformans.
As for `Oc1ccc(Cc2ccc(Cl)cc2)c(O)c1`, the Inhibition with Staphylococcus aureus was 10.37%; in the assay on Acinetobacter baumannii, -6.86%; in the assay on Escherichia coli it was 10.87%; with Klebsiella pneumoniae, 7.26%; in the assay with Candida albicans, -0.85%; in the assay on Cryptococcus neoformans, -7.42%.
`Cc1cc(C)c2c(SC(C)C)nc(N)nc2n1`: the Inhibition in the assay on Staphylococcus aureus was -0.52%; in the assay with Acinetobacter baumannii, -6.63%; in the assay with Escherichia coli, 2.33%; in the assay with Klebsiella pneumoniae, 4.23%; in the assay with Candida albicans, 0.54%; in the assay with Cryptococcus neoformans it was -10.66%.
Turning to `CCOc1ccc2sc(NS(=O)(=O)c3ccc(N)cc3)nc2c1`, the Inhibition with Staphylococcus aureus was -6.39%; with Acinetobacter baumannii, -10.5%; in the assay with Escherichia coli it was 7.14%; in the assay with Klebsiella pneumoniae it was 12.93%; in the assay on Candida albicans it was 4%; in the assay with Cryptococcus neoformans it was -12.92%.
Turning to `CC1(C)N=C(N)N=C(NCCCOc2ccc([N+](=O)[O-])cc2)N1.CCS(=O)(=O)O`, the Inhibition in the assay on Staphylococcus aureus was 25.11%; in the assay with Acinetobacter baumannii, -9.38%; in the assay with Escherichia coli it was 11.82%; in the assay on Klebsiella pneumoniae, 18.17%; with Candida albicans, -1.81%; with Cryptococcus neoformans, -10.08%.
With `Oc1ccccc1/N=C/c1c(O)ccc2ccccc12`, the Inhibition with Staphylococcus aureus was 7.8%; in the assay on Acinetobacter baumannii, -11.56%; in the assay with Escherichia coli, 8.07%; in the assay on Klebsiella pneumoniae it was 1.58%; in the assay on Candida albicans, 52.3%; in the assay on Cryptococcus neoformans, 25.14%.
For the compound `CC(=O)OC1COC(OC(C)=O)CO1` (centres undefined), the Inhibition is -14.46% in the assay with Staphylococcus aureus; -1.98% with Acinetobacter baumannii; -12.48% with Escherichia coli; 0.6% in the assay on Klebsiella pneumoniae; -0.61% in the assay with Candida albicans; 10.42% with Cryptococcus neoformans.
For `CCOC(=O)C1(C#N)C(=O)CS/C1=N/c1ccccc1Cl` (centres undefined), the Inhibition in the assay with Staphylococcus aureus was 19.69%; in the assay with Acinetobacter baumannii it was 6.45%; with Escherichia coli, 0.68%; with Klebsiella pneumoniae, 8.87%; in the assay on Candida albicans, 1.9%; in the assay on Cryptococcus neoformans it was -13.01%.
Take `O=[N+]([O-])c1nc[nH]c1/C=C\c1ccccc1`: the Inhibition in the assay with Staphylococcus aureus was 6.19%; in the assay on Acinetobacter baumannii it was -12.82%; with Escherichia coli it was 5.35%; with Klebsiella pneumoniae it was 8.67%; with Candida albicans, 3.47%; with Cryptococcus neoformans, 10.56%.
On to `CC(=O)Oc1ccc(OC(C)=O)c2c1CC(C)=C(C)C2`, for which the Inhibition in the assay with Staphylococcus aureus is 4.66%; with Acinetobacter baumannii, -3.24%; with Escherichia coli it was 12.77%; in the assay on Klebsiella pneumoniae it was 4.69%; in the assay on Candida albicans, 1.46%; in the assay with Cryptococcus neoformans, -18.35%.
For the compound `Clc1c(Cl)c(Cl)c2[nH]nnc2c1Cl`, the Inhibition was -10.41% with Staphylococcus aureus; -8.91% with Acinetobacter baumannii; 8.31% with Escherichia coli; 1.32% with Klebsiella pneumoniae; 18.5% with Candida albicans; -10.27% in the assay on Cryptococcus neoformans.
On to `Cc1ccncc1C(N)=O`, for which the Inhibition is 0.11% in the assay on Staphylococcus aureus; -6.4% in the assay on Acinetobacter baumannii; 17.18% in the assay on Escherichia coli; 14.09% in the assay on Klebsiella pneumoniae; 1.98% in the assay on Candida albicans; -4.15% in the assay on Cryptococcus neoformans.
On to `O=P(O)(O)c1cc(-c2ccccc2)oc1-c1ccccc1`, for which the Inhibition in the assay on Staphylococcus aureus was -4.92%; in the assay on Acinetobacter baumannii, 9.92%; in the assay with Escherichia coli, 13.72%; in the assay on Klebsiella pneumoniae, 15.02%; in the assay on Candida albicans, 5.26%; in the assay on Cryptococcus neoformans it was -17.53%.
As for `CCCCSc1[nH]cnc2nncc1-2`, the Inhibition is -2.6% in the assay with Staphylococcus aureus; -0.75% with Acinetobacter baumannii; 12.29% in the assay with Escherichia coli; -0.95% in the assay with Klebsiella pneumoniae; 4.01% in the assay on Candida albicans; -16.47% in the assay with Cryptococcus neoformans.
